PAFAH1B3 FP inh: inhibitors of human PAFAH1B3 | recombinant PAFAH1B3, FP-rhodamine probe, fluorescence polarization | inhibition, % at 3.39 µM | hit rate 0.28% among 340,000 | AID 492972;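 active = inhibition above the screen-wide average of all tested compounds plus 3 SD, cut at about 25% in these data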
Target sequence (Q15102 whole entry, looked up): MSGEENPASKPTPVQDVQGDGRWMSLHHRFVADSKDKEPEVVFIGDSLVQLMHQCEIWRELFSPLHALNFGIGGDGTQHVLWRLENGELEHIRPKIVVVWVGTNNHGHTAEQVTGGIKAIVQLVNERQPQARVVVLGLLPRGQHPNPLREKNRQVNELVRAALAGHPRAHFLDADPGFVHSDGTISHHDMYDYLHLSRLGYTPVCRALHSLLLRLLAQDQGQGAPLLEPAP
pPAFAH inh: inhibitors of human plasma PAF acetylhydrolase (pPAFAH); hit rate 1.5% among 330,000; inhibition, % at 3.39 µM; recombinant pPAFAH, FP-rhodamine probe fluorescence polarization; Q13093;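 active = inhibition above the mean inhibition across the screen plus 3 SD, cut at about 25% in these data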;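 note: inhibitors block binding of the rhodamine activity-based probe so polarization drops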
PAFAH1B2 inh: PAFAH1B2 (human) inhibition; P68402; recombinant PAFAH1B2, FP-rhodamine activity probe, fluorescence polarization; inhibition, % at 3.39 µM; hit rate 1.2% among 340,000; AID 492953;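 active = inhibition above the mean of all tested compounds plus 3 SD, cut at about 24% in these data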
LYPLA2 counter: blocks human lysophospholipase 2, a PME1 counter-screen; hit rate 0.38% among 320,000; AID 2177; recombinant LYPLA2, FP-Rh probe fluorescence polarization; inhibition, % at 5.9 µM; O95372;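 active = inhibition above the screen-wide mean plus 3 SD, limit set per campaign, cut at about 26% in these data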
LYPLA1 inh: blocks human lysophospholipase 1, a PME1 counter-screen; O75608; recombinant LYPLA1, FP-Rh probe fluorescence polarization; inhibition, % at 5.9 µM; hit rate 0.16% among 320,000; AID 2174;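 active = inhibition above the mean of all tested compounds plus 3 SD, set per campaign, cut at about 14% in these data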;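 note: inhibitors block serine hydrolase probe labeling of LYPLA1 so polarization falls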
Target sequence (O75608 whole entry, looked up): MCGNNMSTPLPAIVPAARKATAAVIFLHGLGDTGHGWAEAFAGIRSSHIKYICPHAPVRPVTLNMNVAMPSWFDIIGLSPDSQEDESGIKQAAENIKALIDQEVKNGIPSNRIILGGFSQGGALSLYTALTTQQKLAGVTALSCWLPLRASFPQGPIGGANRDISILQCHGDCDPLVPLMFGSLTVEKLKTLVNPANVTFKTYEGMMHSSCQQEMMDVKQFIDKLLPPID
PAFAH2 inh: inhibitors of human PAFAH2 | Q99487 | recombinant PAFAH2, FP-rhodamine activity probe, fluorescence polarization | inhibition, % at 3.39 µM | hit rate 0.99% among 340,000 | AID 492956;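 active = inhibition above the mean over all tested compounds plus 3 SD, cut at about 30% in these data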;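 note: inhibitors block probe labeling of enzyme so polarization drops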
Hits are given with their value; – = inactive; · = not tested or not shown. Most compounds without a hit are left out; they make up all but 2.9% or so of the library.

SMILES | PAFAH1B3 FP inh | pPAFAH inh | PAFAH1B2 inh | LYPLA2 counter | LYPLA1 inh | PAFAH2 inh
NC(=O)CC(NC(=O)c1ccccc1)c1ccc(NC2CCCC2)c([N+](=O)[O-])c1 (stereo unspecified) | – | – | – | – | – | –
O=C(O)c1[nH]c2ccc(Cl)cc2c1CCN1C(=O)c2ccccc2C1=O | – | – | 84 | – | – | –
Cn1nnc(NC(=O)CSc2ccc(Cl)cc2)n1 | – | – | 25 | – | – | –
O=S(=O)(Nc1ccccc1-c1ccccc1)c1ccccc1 | – | · | 26.1 | · | · | –
CC(C)=CCC/C(C)=C/CC/C(C)=C/CC/C(C)=C/CC1=C(C)C(=O)c2ccccc2C1=O | – | – | – | – | – | –
O=C(N/N=C/c1c[nH]c2ccccc12)c1sc2ccccc2c1Cl | – | 25.4 | – | – | – | –
CCCCn1c(NS(=O)(=O)c2ccc(C)cc2)c(S(=O)(=O)c2ccccc2)c2nc3ccccc3nc21 | 72.2 | – | 34.0 | – | – | 49.3
Nc1nc(Sc2ccc([N+](=O)[O-])c3nonc23)c2[nH]cnc2n1 | 37.6 | · | – | · | · | 29.7
CCOC(=O)c1ccc(NC(=O)CSc2nnc(C)n2-c2ccccc2)cc1 | – | – | – | – | – | –
O=C(Nc1ccc2ccccc2c1)C(=O)C1C(=O)Nc2ccccc21 (stereo unspecified) | · | – | · | – | – | ·
CCOCCCNC(=O)C(c1ccc(OC)cc1)N(Cc1cccs1)C(=O)c1ccccn1 (stereo unspecified) | – | – | – | – | – | –
CCCCCOC(=O)C(C)c1c(C)[nH]c(=S)[nH]c1=O (stereo unspecified) | – | – | – | – | – | –
C=CCn1c(SCc2ccccc2)nc(O)cc1=O | – | – | – | – | – | –
CCOc1cc(CNCCSc2nnnn2C)cc(Br)c1OCc1ccccc1F | – | 25.4 | – | – | – | –
O=C(O)Cc1ccc(NC(=O)C2CC=CCC2C(=O)O)cc1 (stereo unspecified) | · | – | · | – | – | ·
O=C1CCc2cc(S(=O)(=O)Nc3ccc(F)cc3)ccc2N1 | – | 29 | – | – | – | –
O=C(COC(=O)Cc1ccc(Br)cc1)NC1CCCCC1 | – | 29.7 | – | – | – | –
CCOc1ccc(CSCCNC(=S)Nc2ccc(OC)cc2)cc1 | – | – | – | – | – | –
c1ccc(-c2csc(NC3CCCCC3)n2)cc1 | – | – | – | – | – | –
Cc1ccc(NS(=O)(=O)c2ccc(CCC(=O)NCCCOC(C)C)cc2)cc1 | – | 26 | – | – | – | –
Nc1cccc(-c2ccc(CO)o2)c1 | – | – | – | – | – | –
CCCCCCCN=CC1=C(O)CC(c2ccccc2)CC1=O (stereo unspecified) | – | – | 26 | – | – | –
O=C(O)CSc1nc(SCc2ccccc2Cl)nc2c1CCCC2 | – | – | – | – | – | –
COc1cccc(NC(=O)N2CCC(NC(=O)C3CCCCC3)CC2)c1 | – | – | – | – | – | –
O=C(CSCc1ccc(Br)cc1)Nc1ccc(S(=O)(=O)N2CCOCC2)cc1 | – | – | – | – | – | –
SMILES | PAFAH1B3 FP inh | pPAFAH inh | PAFAH1B2 inh | LYPLA2 counter | LYPLA1 inh | PAFAH2 inh
COc1ccc(N(C(=O)c2ccco2)C(C(=O)NC2CCCC2)c2ccccc2)cc1 (stereo unspecified) | – | 33.9 | – | – | – | –
COCc1[nH]nc2c1C(c1ccc(F)cc1F)C(C#N)=C(N)O2 (stereo unspecified) | – | – | – | – | – | –
O=C(COC(=O)c1sc2cc(F)ccc2c1Cl)Nc1ncc(Cl)cc1Cl | – | 31 | – | – | – | –
COc1cc(CN(C)c2ccc(S(=O)(=O)N3CCCC3)cn2)ccc1OC(F)F | – | · | – | · | · | –
CC1CC(C)CN(S(=O)(=O)c2ccc(C(=O)NNC(=O)c3ccccc3F)cc2)C1 (stereo unspecified) | – | – | 26.1 | · | · | –
CN(Cc1ccccc1)C(=O)COC(=O)C12CC3CC(CC(Br)(C3)C1)C2 | – | – | 42 | · | · | –
N#Cc1c(NC(=O)CSc2ncnc3sccc23)oc(-c2ccco2)c1-c1ccco1 | – | 32.7 | – | – | – | –
COc1cc(C2(c3ccc(O)c(OC)c3)C(=O)N(C)c3ccc(Br)cc32)ccc1O | – | – | – | – | – | –
CC(C)(C)NC(=O)COC(=O)/C=C/c1ccccc1[N+](=O)[O-] | – | 32.1 | – | – | – | –
O=C(COC(=O)CCc1ccc(S(=O)(=O)N2CCOCC2)cc1)Nc1ccccc1[N+](=O)[O-] | – | – | – | · | · | –
Cc1ccc(NS(=O)(=O)c2ccc(CCC(=O)O)cc2)cc1 | – | 34 | – | – | – | –
CC(C(=O)Nc1ccc(O)cc1C(=O)O)N1C(=O)/C(=C\c2cccs2)SC1=S (stereo unspecified) | – | 28.4 | – | – | – | –
CC1Nc2ccccc2C(=O)N1NS(C)(=O)=O (stereo unspecified) | – | 27.7 | – | – | – | –
COc1cc(C(Nc2ccc(S(=O)(=O)NCC3CCCO3)cc2)C(=O)NC(C)(C)C)cc(OC)c1OC (stereo unspecified) | – | – | – | – | – | –
COc1ccc(/C=C(\C#N)C(=O)NCCc2ccccc2)cc1OCc1ccccc1 | – | – | – | – | – | –
CCn1cc(C2=NOC(C(=O)Nc3ccccc3C(=O)OC)C2)c(C)n1 (stereo unspecified) | – | – | – | – | – | –
COc1ccc(N(C(=O)CNC(=O)c2ccco2)C(C(=O)NC2CCCCC2)c2ccco2)cc1 (stereo unspecified) | – | – | 25.6 | – | – | –
Cc1ccc(NC(=O)CSCc2ccc(F)cc2)cc1 | – | – | – | – | – | –
Cc1cc(N2CCN(c3ccc([N+](=O)[O-])c4cccnc34)CC2)c2ccccc2n1 | – | – | – | – | – | –
CCc1ccccc1NC(=S)NCCSc1ccc(Cl)cc1 | – | 30.7 | 36.7 | – | – | –
COC(=O)c1ccc(N2CCc3ccccc32)c([N+](=O)[O-])c1 | – | 25 | – | – | – | –
COC(=O)c1sccc1NC(=O)CSc1ccc(Cl)cc1 | – | – | 29 | – | – | –
O=C(CSc1n[nH]c(-c2ccc(S(=O)(=O)NC3CCCCC3)cc2)n1)N1CCCC1 | – | 27.9 | – | – | – | –
N=C1C(c2nc(-c3ccc(F)cc3)cs2)=C(O)CN1CCCN1CCOCC1 | – | – | – | – | – | 38.1
COc1ccc(OCC(=O)OCC(=O)Nc2cc(S(=O)(=O)N3CCOCC3)ccc2Cl)cc1 | – | 29.1 | – | · | · | –
CS(=O)(=O)N1CCSC1c1ccc(Br)cc1 (stereo unspecified) | – | – | 26.0 | – | – | –
